The values that follow come from the supplement of paper PMC6089552.

In all, about 3,200 compounds went through this assay and about 300 (9.4%) showed activity. This is one part of a sample in which actives are shown more often than they occur. A number with no mark means an inactive call.

This experiment deals with A673/TR/shEF. Briefly: cell viability (LOESS-normalised, relative to median of negative controls) (log2 ratio); higher = more viable cells (less compound effect), active = hit call of the paper (over 3 MAD below the median). To be noted: treatment time: 72 h. The method in brief:
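For three days, A673/TR/shEF Ewing sarcoma cells in 384-well plates (1,500 per well) were treated with library compounds at two or more concentrations or with DMSO controls, after doxycycline had been added or withheld 24 h beforehand to induce EWS-FLI1 shRNA knockdown. Viability was read by CellTiter-Glo luminescence on an Envision reader. The data were LOESS-corrected per plate, divided by the median of negative controls and log2-transformed.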

[1] abbreviates: 0.25 µM, library screen: screen1, EWS-FLI1 expression: high (no doxycycline).
The mark [2] stands for this setting: 0.25 µM, library screen: screen1, EWS-FLI1 expression: low (doxycycline-induced shRNA knockdown).
[3] abbreviates: 2.5 µM, library screen: screen1, EWS-FLI1 expression: high (no doxycycline).
[4] abbreviates: 2.5 µM, library screen: screen1, EWS-FLI1 expression: low (doxycycline-induced shRNA knockdown).
Setting [5] is: 0.103 µM, library screen: screen3, EWS-FLI1 expression: high (no doxycycline).
The mark [6] stands for this setting: 0.103 µM, library screen: screen3, EWS-FLI1 expression: low (doxycycline-induced shRNA knockdown).
The mark [7] stands for this setting: 0.25 µM, library screen: screen2, EWS-FLI1 expression: high (no doxycycline).
Setting [8] is: 0.25 µM, library screen: screen2, EWS-FLI1 expression: low (doxycycline-induced shRNA knockdown).
[9] abbreviates: 0.308 µM, library screen: screen3, EWS-FLI1 expression: high (no doxycycline).
Setting [10] is: 0.308 µM, library screen: screen3, EWS-FLI1 expression: low (doxycycline-induced shRNA knockdown).
The mark [11] stands for this setting: 0.926 µM, library screen: screen3, EWS-FLI1 expression: high (no doxycycline).
Setting [12] is: 0.926 µM, library screen: screen3, EWS-FLI1 expression: low (doxycycline-induced shRNA knockdown).
Setting [13] is: 2.5 µM, library screen: screen2, EWS-FLI1 expression: high (no doxycycline).
Setting [14] is: 2.5 µM, library screen: screen2, EWS-FLI1 expression: low (doxycycline-induced shRNA knockdown).
Where [15] appears, read: 2.8 µM, library screen: screen3, EWS-FLI1 expression: high (no doxycycline).
[16] abbreviates: 2.8 µM, library screen: screen3, EWS-FLI1 expression: low (doxycycline-induced shRNA knockdown).
The mark [17] stands for this setting: 8.3 µM, library screen: screen3, EWS-FLI1 expression: high (no doxycycline).
The mark [18] stands for this setting: 8.3 µM, library screen: screen3, EWS-FLI1 expression: low (doxycycline-induced shRNA knockdown).
[19] abbreviates: 25 µM, library screen: screen3, EWS-FLI1 expression: high (no doxycycline).
Setting [20] is: 25 µM, library screen: screen3, EWS-FLI1 expression: low (doxycycline-induced shRNA knockdown).
Where [21] appears, read: 0.025 µM, library screen: screen2, EWS-FLI1 expression: high (no doxycycline).
The mark [22] stands for this setting: 0.025 µM, library screen: screen2, EWS-FLI1 expression: low (doxycycline-induced shRNA knockdown).
Where [23] appears, read: 25 µM, library screen: screen2, EWS-FLI1 expression: high (no doxycycline).
[24] abbreviates: 25 µM, library screen: screen2, EWS-FLI1 expression: low (doxycycline-induced shRNA knockdown).

On to `COc1cc(CN2CCN(Cc3cccc(OC)c3OC)CC2)c([N+](=O)[O-])cc1OC`, for which the “cell viability (log2)” value is, setting by setting: under setting [1], 0.00876; under setting [2], 0.0541; under setting [3], 0.119; under setting [4], -0.0278.
Taken in the same sequence, the figures for `CC1(C)OC(=O)CC(O)[C@@]2(C)C1CC(=O)[C@]1(C)C2CCC2(C)C(c3ccoc3)OC(=O)[C@H]3O[C@]321` (some centres undefined) were 0.0277, 0.0481, 0.0671 and 0.0691.
For `C[C@]12CCC3c4ccc(OC(=O)CCC(=O)O)cc4CCC3C1CCC2=O` (some centres undefined) the same measures were 0.126, 0.0832, 0.102 and 0.0823.
Turning to `C=C/C(C)=C\C[C@@H]1[C@@]2(C)CCCC(C)(C)[C@@H]2CC[C@@]1(C)O`, the “cell viability (log2)” value is, setting by setting: under setting [1], 0.0522; under setting [2], 0.0309; under setting [3], 0.126; under setting [4], 0.0611.
For `COc1cc2c(cc1O)CC[C@@H]1[C@@H]2CC[C@]2(C)[C@@H](O)CC[C@@H]12`, the “cell viability (log2)” value by setting is: under setting [5], 0.0202; under setting [6], 0.0975; under setting [7], 0.11; under setting [8], 0.04; under setting [9], 0.0934; under setting [10], 0.0693. For the same molecule, the “cell viability (log2)” value by setting is: under setting [11], -0.0172; under setting [12], 0.0926; under setting [13], 0.0437; under setting [14], 0.0893; under setting [15], 0.045; under setting [16], 0.00908. The “cell viability (log2)” value reads like this: under setting [17], -0.104; under setting [18], -0.0169; under setting [19], -1.25 (active); under setting [20], -0.177 (active).
On to `C[C@]12CCC3c4ccc(OS(=O)(=O)O)cc4CCC3C1CC[C@H]2O` (some centres undefined), for which the “cell viability (log2)” value under setting [1] was 0.0646, the “cell viability (log2)” value under setting [2] was 0.0512, the “cell viability (log2)” value under setting [3] is 0.0988 and the “cell viability (log2)” value under setting [4] was 0.092.
`C[C@]12CC[C@@H]3c4ccc(O)cc4CC[C@H]3[C@@H]1CC[C@@H]2O`: the “cell viability (log2)” value is 0.029 under setting [5]; -0.00908 under setting [6]; 0.122 under setting [1]; 0.00576 under setting [2]; 0.147 under setting [7]; 0.0497 under setting [8]. In addition, the “cell viability (log2)” value was 0.101 under setting [9]; 0.0915 under setting [10]; 0.111 under setting [11]; 0.0539 under setting [12]; 0.0979 under setting [3]; 0.0174 under setting [4]. Further, the “cell viability (log2)” value is 0.0738 under setting [13]; 0.0113 under setting [14]; 0.127 under setting [15]; 0.0786 under setting [16]; 0.135 under setting [17]; 0.0545 under setting [18]. In addition, the “cell viability (log2)” value is 0.166 under setting [19] and 0.0719 under setting [20].
With `COc1ccccc1CN1CCN(Cc2ccc(OC)c(OC)c2)CC1`, the “cell viability (log2)” value by setting is: under setting [1], 0.0157; under setting [2], 0.078; under setting [3], 0.0565; under setting [4], 0.0117.
For `CC(C)(C)c1ccccc1OCC(O)CN1CCCCC1` (centres undefined) the same measures were 0.09, 0.0909, 0.176 and 0.0864.
For `CC(=O)Oc1ccc(-c2coc3cc(OC(C)=O)ccc3c2=O)cc1` the same measures were 0.152, 0.0716, 0.0709 and 0.0455.
For `CCOC(=O)C1(O)Oc2cc(OC)cc(OC)c2C(=O)C1c1ccccc1` (centres undefined) the same measures were 0.122, 0.103, 0.112 and 0.086.
In the case of `CCN(CC)CCCC(C)Nc1c2ccc(Cl)cc2nc2ccc(OC)cc12` (centres undefined), the “cell viability (log2)” value was 0.148 under setting [21]; 0.0788 under setting [22]; 0.215 under setting [1]; 0.197 under setting [2]; 0.0911 under setting [7]; 0.0849 under setting [8]. In addition, the “cell viability (log2)” value is 0.176 under setting [3]; 0.252 under setting [4]; 0.0338 under setting [13]; 0.0518 under setting [14]; -4.23 (active) under setting [23]; -2.71 (active) under setting [24].
Consider `CCN(CCO)CCCC(C)Nc1ccnc2cc(Cl)ccc12` (centres undefined), for which the “cell viability (log2)” value by setting is: under setting [1], 0.00358; under setting [2], 0.138; under setting [3], 0.146; under setting [4], 0.0473.
On to `CCN(CC)CCCC(C)Nc1ccnc2cc(Cl)ccc12` (centres undefined), for which the “cell viability (log2)” value was 0.158 under setting [21]; 0.0518 under setting [22]; 0.0569 under setting [1]; 0.0751 under setting [2]; 0.0978 under setting [7]; 0.0902 under setting [8]. Besides, the “cell viability (log2)” value under setting [3] is 0.0579; the “cell viability (log2)” value under setting [4] was 0.079; the “cell viability (log2)” value under setting [13] is 0.0873; the “cell viability (log2)” value under setting [14] is 0.0425; the “cell viability (log2)” value under setting [23] was 0.0565; the “cell viability (log2)” value under setting [24] is 0.0987.
Consider `CC1(C)C(=O)CC[C@@]2(C)C1C[C@@H](O)[C@@]1(C)C3=CC(=O)O[C@@H](c4ccoc4)[C@]3(C)CCC21` (some centres undefined), for which the “cell viability (log2)” value under setting [1] is 0.0874, the “cell viability (log2)” value under setting [2] is 0.0583, the “cell viability (log2)” value under setting [3] is 0.0284 and the “cell viability (log2)” value under setting [4] is 0.0454.
Consider `COc1cc2c(cc1O)C(Cc1ccc(O)cc1)N(C)CC2` (centres undefined), for which the “cell viability (log2)” value reads like this: under setting [1], 0.127; under setting [2], 0.111; under setting [3], 0.067; under setting [4], 0.114.
For `O=C(O[C@@H]1Cc2c(O)cc(O)cc2O[C@@H]1c1cc(O)c(O)c(O)c1-c1c([C@H]2Oc3cc(O)cc(O)c3C[C@H]2O)cc(O)c(O)c1O)c1cc(O)c(O)c(O)c1` the same measures were 0.0332, 0.0641, 0.0977 and -0.0327.
Consider `COc1ncc(-c2ccc3nccc(-c4ccnnc4)c3c2)cc1NS(=O)(=O)c1ccc(F)cc1F`, for which the “cell viability (log2)” value is -0.686 (active) under setting [5]; -0.505 (active) under setting [6]; -1.07 (active) under setting [9]; -0.722 (active) under setting [10]; -1.88 (active) under setting [11]; -1.31 (active) under setting [12]. Moreover, the “cell viability (log2)” value runs as follows: under setting [15], -2.85 (active); under setting [16], -2.24 (active); under setting [17], -3.29 (active); under setting [18], -2.78 (active); under setting [19], -3.83 (active); under setting [20], -3.59 (active).
